# HIF-2a inh: HIF-2a reporter inhibitors, primary screen, luminescence, 786-0 RCC cells. 786-0 RCC cells HIF-2a reporter, luciferase luminescence, overnight. inhibition, % at 18.8 µM. 360,000 tested, 0.72% active;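 active means inhibition of the luminescence signal of 40% or more relative to plate controls, in a single-dose primary screen at 18.75 µM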
# ABHD5 PLIN5 PPI: ABHD5-PLIN5 interaction inhibitors, primary screen, cell lysate, split luciferase complementation, luminescence | Perilipin-5 (Homo sapiens) + 1-acylglycerol-3-phosphate O-acyltransferase ABHD5 (Homo … | Split G. princeps luciferase complementation, 4 h | inhibition, % at 4 µM | 360,000 tested, 0.78% active | AID 602281, 2012;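 active means inhibition above the mean inhibition across every tested compound plus 3 SD, cut at about 22% in these data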;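 further: 0% = DMSO only wells and the 100% control is not disclosed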
# Target sequence (Q00G26 whole entry, looked up): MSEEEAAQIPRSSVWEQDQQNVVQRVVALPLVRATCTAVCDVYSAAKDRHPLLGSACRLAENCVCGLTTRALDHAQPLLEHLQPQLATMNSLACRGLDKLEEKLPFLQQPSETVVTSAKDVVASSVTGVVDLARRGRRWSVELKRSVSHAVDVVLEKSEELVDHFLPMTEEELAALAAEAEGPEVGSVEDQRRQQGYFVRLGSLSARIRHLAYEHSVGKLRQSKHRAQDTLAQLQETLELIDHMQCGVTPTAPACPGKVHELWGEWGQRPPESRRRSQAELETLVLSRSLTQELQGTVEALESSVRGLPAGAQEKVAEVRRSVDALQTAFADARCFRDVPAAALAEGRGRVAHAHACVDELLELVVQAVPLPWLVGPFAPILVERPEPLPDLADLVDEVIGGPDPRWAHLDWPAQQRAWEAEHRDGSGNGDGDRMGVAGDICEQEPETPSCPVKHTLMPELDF
# Target sequence (Q8WTS1 whole entry, looked up): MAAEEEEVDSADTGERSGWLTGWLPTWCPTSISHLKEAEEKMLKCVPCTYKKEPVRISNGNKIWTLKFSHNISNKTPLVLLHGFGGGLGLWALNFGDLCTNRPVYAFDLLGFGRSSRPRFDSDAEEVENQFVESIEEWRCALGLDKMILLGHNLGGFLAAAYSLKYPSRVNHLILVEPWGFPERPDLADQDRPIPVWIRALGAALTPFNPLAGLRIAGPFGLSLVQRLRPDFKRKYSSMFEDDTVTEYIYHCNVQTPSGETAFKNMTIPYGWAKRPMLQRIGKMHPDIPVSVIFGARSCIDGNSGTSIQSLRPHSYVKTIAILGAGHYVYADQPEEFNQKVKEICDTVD
# Peg3 promoter: Peg3 promoter-driven luciferase inhibitors, primary screen, cell-based, HeLa, luciferase luminescence; HeLa PEG-Prom luciferase reporter, overnight; inhibition, % at 20 µM; 360,000 tested, 1.7% active; AID 588405, 2011;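 active means inhibition of at least 50% at 20 µM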
# CF NFkB inh: inhibitors of PAF-induced NF-kB signaling, primary screen, cell-based, GFP fluorescence, uHTS; inhibition, % at 5 µM; 360,000 tested, 0.86% active; AID 588850, 2011; KKLEB NF-kB-GFP reporter, GFP fluorescence overnight;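 active means at least 50% inhibition at 5 µM, scaled per plate between neutral and stimulator controls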;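 further: PAF is a Pseudomonas aeruginosa culture filtrate used as stimulus; plate controls were PAF-stimulated DMSO wells for no effect and unstimulated DMSO wells for full effect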
# TRPM1 prom inh: inhibitors of MITF-dependent TRPM1 promoter reporter, primary screen, cell-based, SK-MEL-5, single point, luciferase; AID 488899, 2010; SK-MEL-5 TRPM1 promoter luciferase, 24 h; 330,000 tested, 0.83% active; inhibition, % at 12.5 µM;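 active means mean inhibition across replicates of 60% or more, whatever share of single replicates reaches that level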
# KKLEB tox: cytotoxicity in KKLEB CF airway cells, primary screen, cytotoxicity control for CF NF-kB inhibitor project, cell-based, uHTS, fluorescence assay plates. KKLEB CF airway cells viability, ATPlite luminescence, overnight; hits give low values; cells stimulated with P. aeruginosa culture filtrate. 360,000 tested, 0.36% active. activity change (cytotoxicity), % at 5 µM;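 active means corrected activity change at or below -50% at 5 µM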
# An asterisk follows results filed as active; x = no result shown. Rows were chosen to be rich in hits. Some 3% of all compounds tested hit in one or more screens of this group.
SMILES,HIF-2a inh,ABHD5 PLIN5 PPI,Peg3 promoter,CF NFkB inh,TRPM1 prom inh,KKLEB tox
O=C(N/N=C/c1cccnc1)c1cccc(NC(=O)c2cccc(Br)c2)c1,-56,-14,-40,11,-6,4
COc1cc(Cl)c([C@@H]2C[C@H]3CN(c4ccccc4)C(=O)[C@]34CCCN24)cc1OC,14,2,19,-4,7,-12
Cc1ccc(S(=O)(=O)N2CCCCC2)cc1NC(=O)CNc1ccc(C(F)(F)F)cc1,4,-10,27,13,4,0
COC1=CC(=O)c2ccccc2C1=O,29,-11,24,91*,102*,-29
CCc1nc2c(OCc3ccccc3C(=O)OC)cccn2c1N(C)C(=O)c1cccc(OC)c1,2,18,10,13,x,-15
O=C(Nc1nc(-c2ccccn2)cs1)c1ccc(-c2ccccc2F)o1,-88,10,68*,-26,-12,-10
O=c1[nH]cnc2c1nnn2C1OC(CO)C(O)C1O (stereo unspecified),-10,1,35,6,x,-7
CC(=O)C[C@@H](O)CC(=O)[C@@H]1OC(=O)CCCCCCCCc2ccccc21,19,11,-16,-28,-5,27
CC(=O)NCCc1c[nH]c2ccc(OCc3ccccc3)cc12,6,8,18,25,x,-5
CCCSc1cc(N2CCN(C)CC2)nc(-c2ccc(OC)cc2)n1,10,18,55*,-2,-10,-9
Cc1ccc(-c2csc3ncnc(SCC(N)=O)c23)cc1,11,3,19,23,-8,6
Cc1cc(-c2nn(-c3ccccc3)cc2/C=C2\SC(N)=NC2=O)ccc1OC(C)C,4,2,78*,-14,-6,12
O=C(Nc1nc(-c2ccccn2)cs1)c1ccc([N+](=O)[O-])o1,-17,0,46,10,61*,6
Cc1cc(SCC(=O)N/N=C/c2ccc(O)c(O)c2O)c(C)cc1Br,23,-11,41,-9,65*,-6
CSc1ccc(Cl)c(C(=O)OCC(=O)N2CCN(c3ccccc3)CC2)c1,-2,0,1,13,-15,-20
Cc1cccnc1C(NC(=O)C1CCN(Cc2cn(C)c3ccccc23)CC1)c1ccc(Cl)cc1 (stereo unspecified),2,7,105*,34,x,-26
NS(=O)(=O)c1ccc(CCNC(=O)CN2C(=O)COc3ccc(S(=O)(=O)N4CCCC4)cc32)cc1,2,5,9,-4,3,19
CCN(CC)CCNC(=O)c1ccc(NC(=O)c2ccc(Cl)c(S(=O)(=O)N3CCCCCC3)c2)cc1,31,12,88*,0,25,4
Cc1cc(C(=O)c2ccc(C(C)(C)C)cc2)c(NC(=O)CCl)s1,10,2,103*,26,16,-21
N/C(Cc1ccc([N+](=O)[O-])cc1)=N\OC(=O)c1ccc2ccccc2c1,-66,-3,81*,16,13,-8
COc1ccc(N(C(=O)Cn2nnc(-c3ccccc3F)n2)C(C(=O)NCC2CCCO2)c2ccc(Cl)cc2)cc1 (stereo unspecified),21,6,58*,-11,12,2
COc1cc(N)ccc1Nc1c2ccccc2nc2ccccc12,18,-3,103*,-23,x,-21
CCCCn1c(=NC(=O)c2ccco2)c(C(=O)OCC)cc2c(=O)n3ccccc3nc21,20,28*,3,-14,-3,2
O=C(COC(=O)c1ccc[nH]c1=O)Nc1cc(S(=O)(=O)N2CCCCCC2)ccc1Cl,8,6,6,-4,-6,-11
CCCc1cnc(Nc2nc(C(N)Cc3ccc(C(F)(F)F)cc3)cs2)nc1 (stereo unspecified),27,-9,96*,17,x,-7
SMILES,HIF-2a inh,ABHD5 PLIN5 PPI,Peg3 promoter,CF NFkB inh,TRPM1 prom inh,KKLEB tox
N=c1n(CCN2CCCCC2)c2ccccc2n1CC(=O)c1ccc(Cl)c(Cl)c1,-28,22*,34,15,x,-19
Cc1ccccc1CN1C(=O)c2ccccc2C1c1nnnn1C(C)C (stereo unspecified),12,-6,x,x,x,x
NC(=S)N/N=C/c1ccccc1OCCSc1ccc(Cl)cc1,-21,-15,7,2,-7,-39
CC(=O)c1ccc(NC(=O)COC(=O)c2c3c(nc4ccccc24)/C(=C\c2cccs2)CCC3)cc1,9,9,56*,2,40,-4
COc1ccc(CCN(C)S(=O)(=O)c2cn(C)c(=O)n(C)c2=O)cc1OC,3,0,-9,-22,-16,18
Cc1cc(-c2nc(C)c(C(=O)NN)s2)no1,8,-3,12,-14,1,5
COc1ccc2c(=O)c(-c3ccc(C)cc3)c(-c3ccccc3)oc2c1,-19,5,-8,-9,-8,6
COc1cc(NC(=O)c2cc3nc(-c4ccccc4)cc(-c4ccccc4)n3n2)cc(OC)c1OC,17,-2,57*,29,3,-5
COc1cccc(N(C(=O)c2ccco2)c2nc(-c3sc(NC(=O)c4ccco4)nc3C)cs2)c1,9,-3,49,27,73*,-36
O=C(Nc1ccccc1)NC1(C(=O)NCc2ccc3c(c2)OCO3)CCCCC1,20,-3,14,2,-2,6
COc1ccccc1NC(=S)NC1CCCCC1,14,-7,-16,8,9,-4
CN1C(=O)C(=O)/C(=C(/O)c2ccc(Br)cc2)C1c1ccc(Cl)cc1 (stereo unspecified),9,-6,-6,-5,-6,-1
CNc1ccc(/C=C/C(=O)c2cccc3ccccc23)cc1[N+](=O)[O-],-63,0,67*,14,-11,-36
CC(=C\c1ccccc1)/C=C1/SC(=S)N(CCC(=O)O)C1=O,81*,1,-34,6,5,4
CC1CC(C)CN(CCCNC(=O)c2cc3c(s2)-c2ccccc2OC3)C1 (stereo unspecified),-12,0,44,17,-14,-11
